Binding signal data for 1 sequence are collected here from article PMC7862700, “An all-to-all approach to the identification of sequence-specific readers for epigenetic DNA modifications on cytosine”.

Common to all, as to assay: DAPPL (digital affinity profiling via proximity ligation, sequencing); 10 mM Tris-HCl pH 7.5, 50 mM NaCl, 1 mM DTT, 4% glycerol, room temperature, 30 min; GST-TFs on glutathione beads, 16-mer random dsDNA library, 0.1% formaldehyde crosslink after washing; high values mean tight binding
Test [1] has as its target T1, FEV (Homo sapiens, UniProt Q99581 1-238).
T1 sequence: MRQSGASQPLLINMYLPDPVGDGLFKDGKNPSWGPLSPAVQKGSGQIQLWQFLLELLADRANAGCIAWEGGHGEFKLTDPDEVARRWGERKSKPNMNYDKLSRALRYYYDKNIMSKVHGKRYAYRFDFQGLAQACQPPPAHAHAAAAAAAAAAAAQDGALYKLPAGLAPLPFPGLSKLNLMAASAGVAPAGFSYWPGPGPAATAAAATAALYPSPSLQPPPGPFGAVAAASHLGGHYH
The conditions noted are these: protein: recombinant; tags: N-terminal GST; dsDNA, one strand shown. In outline: (§1)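 Human transcription factors carrying a GST fusion were produced in yeast, bound to glutathione beads, tagged with DNA barcodes and pooled together with a tag-only sample. Each pool was held with 200 nmole of a random double-stranded 16-mer DNA library in Tris/NaCl/DTT/glycerol buffer for 30 min at room temperature, then washed, crosslinked in 0.1% formaldehyde, proximity-ligated with BsaI/T4 ligase (1 h, 37 °C), PCR-amplified and sequenced on an Illumina NextSeq500. Binding signal is the read frequency of each hexamer for a given factor divided by its frequency in the tag-only sample.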

The target of test [2] is ETV5 (Homo sapiens, UniProt P41161 1-510). The following applies: protein: recombinant; tags: N-terminal GST; dsDNA, one strand shown. Summed up: as §1
Test [3] has as its target HSF1 (Homo sapiens, UniProt Q00613 1-529). The conditions noted are these: protein: recombinant; tags: N-terminal GST; chain copies: 3; dsDNA, one strand shown. Summed up:
as §1

The target of test [4] is T2, SPIC (Homo sapiens, UniProt Q8N5J4 1-248).
T2 sequence: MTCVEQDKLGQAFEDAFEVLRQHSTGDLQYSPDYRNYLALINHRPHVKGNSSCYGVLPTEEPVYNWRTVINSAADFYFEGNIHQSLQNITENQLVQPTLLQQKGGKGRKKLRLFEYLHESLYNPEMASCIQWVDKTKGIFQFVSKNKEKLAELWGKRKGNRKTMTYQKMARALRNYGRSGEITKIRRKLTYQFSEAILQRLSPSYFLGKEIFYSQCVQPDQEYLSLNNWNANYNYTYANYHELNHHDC
The following applies: protein: recombinant; tags: N-terminal GST; dsDNA, one strand shown. In outline:
as §1

For test [5], the target named is ELF4 (Homo sapiens, UniProt Q99607 1-663). The conditions noted are these: protein: recombinant; tags: N-terminal GST; dsDNA, one strand shown. Summed up: as §1
For test [6], the target named is T3, ELK4 (Homo sapiens, UniProt P28324-2 1-405).
T3 sequence: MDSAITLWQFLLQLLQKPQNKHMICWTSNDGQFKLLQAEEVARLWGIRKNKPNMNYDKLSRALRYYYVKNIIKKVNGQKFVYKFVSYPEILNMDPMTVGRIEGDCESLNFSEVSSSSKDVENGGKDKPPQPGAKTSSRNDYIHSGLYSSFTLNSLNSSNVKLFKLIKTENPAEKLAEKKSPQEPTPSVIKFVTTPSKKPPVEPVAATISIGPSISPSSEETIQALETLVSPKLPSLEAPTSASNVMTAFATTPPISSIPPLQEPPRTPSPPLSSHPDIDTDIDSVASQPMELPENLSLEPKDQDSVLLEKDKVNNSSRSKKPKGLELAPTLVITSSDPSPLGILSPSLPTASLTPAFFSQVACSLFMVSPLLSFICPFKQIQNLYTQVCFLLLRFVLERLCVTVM
The conditions noted are these: protein: recombinant; tags: N-terminal GST; dsDNA, one strand shown. In outline: as §1

Test [7] has as its target T4, ETV2 (Homo sapiens, UniProt O00321 1-342).
T4 sequence: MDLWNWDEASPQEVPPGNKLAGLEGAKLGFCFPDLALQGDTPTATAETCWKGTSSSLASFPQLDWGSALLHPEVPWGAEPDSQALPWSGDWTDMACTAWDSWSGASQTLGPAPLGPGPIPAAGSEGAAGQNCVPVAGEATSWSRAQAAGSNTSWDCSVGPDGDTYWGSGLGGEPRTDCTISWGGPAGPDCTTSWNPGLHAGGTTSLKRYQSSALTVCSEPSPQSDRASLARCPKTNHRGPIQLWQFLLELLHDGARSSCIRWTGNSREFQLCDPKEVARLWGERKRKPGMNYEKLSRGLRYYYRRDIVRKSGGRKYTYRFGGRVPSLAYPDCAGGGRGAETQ
The conditions noted are these: protein: recombinant; tags: N-terminal GST; dsDNA, one strand shown. In outline: as §1

The target of test [8] is T5, ELF3 (Homo sapiens, UniProt P78545 1-371).
T5 sequence: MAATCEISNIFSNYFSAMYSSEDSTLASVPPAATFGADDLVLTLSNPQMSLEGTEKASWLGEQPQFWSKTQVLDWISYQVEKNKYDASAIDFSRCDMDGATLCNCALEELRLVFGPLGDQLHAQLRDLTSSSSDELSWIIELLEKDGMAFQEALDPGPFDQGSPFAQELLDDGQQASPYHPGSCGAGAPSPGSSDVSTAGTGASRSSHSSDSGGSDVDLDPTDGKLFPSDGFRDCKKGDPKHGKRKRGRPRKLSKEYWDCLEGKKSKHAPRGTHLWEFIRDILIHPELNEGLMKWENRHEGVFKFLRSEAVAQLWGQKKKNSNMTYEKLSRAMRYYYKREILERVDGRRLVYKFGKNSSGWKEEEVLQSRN
The following applies: protein: recombinant; tags: N-terminal GST; dsDNA, one strand shown. In outline:
as §1

Test [9] has as its target CRX (Homo sapiens, UniProt O43186 1-299). The following applies: protein: recombinant; tags: N-terminal GST; dsDNA, one strand shown. In outline: as §1
In test [10] the target is ETV1 (Homo sapiens, UniProt P50549 1-477). The conditions noted are these: protein: recombinant; tags: N-terminal GST; dsDNA, one strand shown. In outline:
as §1

The target of test [11] is T6, ERF (Homo sapiens, UniProt P50548 1-548).
T6 sequence: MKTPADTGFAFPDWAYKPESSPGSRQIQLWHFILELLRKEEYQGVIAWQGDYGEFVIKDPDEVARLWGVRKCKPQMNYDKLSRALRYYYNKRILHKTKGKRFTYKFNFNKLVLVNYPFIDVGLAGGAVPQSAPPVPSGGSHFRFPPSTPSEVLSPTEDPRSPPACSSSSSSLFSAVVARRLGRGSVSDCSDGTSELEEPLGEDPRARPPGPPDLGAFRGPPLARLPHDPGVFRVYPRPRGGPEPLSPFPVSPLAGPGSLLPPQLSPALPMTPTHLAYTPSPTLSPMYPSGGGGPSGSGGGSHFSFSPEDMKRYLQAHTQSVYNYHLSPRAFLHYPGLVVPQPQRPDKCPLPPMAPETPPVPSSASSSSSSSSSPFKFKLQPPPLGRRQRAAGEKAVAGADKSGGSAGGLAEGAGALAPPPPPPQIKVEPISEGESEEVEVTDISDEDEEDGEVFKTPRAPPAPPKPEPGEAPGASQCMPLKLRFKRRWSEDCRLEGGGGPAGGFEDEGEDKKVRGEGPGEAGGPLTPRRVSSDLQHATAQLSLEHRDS
The conditions noted are these: protein: recombinant; tags: N-terminal GST; dsDNA, one strand shown. In outline:
as §1

Test [12] concerns the target T7, ETV3L (Homo sapiens, UniProt Q6ZN32 1-361).
T7 sequence: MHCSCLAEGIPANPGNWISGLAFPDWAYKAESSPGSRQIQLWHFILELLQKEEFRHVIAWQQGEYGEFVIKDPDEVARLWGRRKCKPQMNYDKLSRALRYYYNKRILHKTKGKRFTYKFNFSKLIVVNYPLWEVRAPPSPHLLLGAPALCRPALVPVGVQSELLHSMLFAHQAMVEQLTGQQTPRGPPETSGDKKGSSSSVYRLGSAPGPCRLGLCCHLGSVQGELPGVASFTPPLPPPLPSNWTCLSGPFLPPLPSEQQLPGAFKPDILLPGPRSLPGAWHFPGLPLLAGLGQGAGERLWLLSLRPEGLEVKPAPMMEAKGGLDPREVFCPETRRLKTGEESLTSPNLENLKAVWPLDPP
The conditions noted are these: protein: recombinant; tags: N-terminal GST; dsDNA, one strand shown. Summed up: as §1

Test [13] has as its target T8, ETS2 (Homo sapiens, UniProt P15036 1-469).
T8 sequence: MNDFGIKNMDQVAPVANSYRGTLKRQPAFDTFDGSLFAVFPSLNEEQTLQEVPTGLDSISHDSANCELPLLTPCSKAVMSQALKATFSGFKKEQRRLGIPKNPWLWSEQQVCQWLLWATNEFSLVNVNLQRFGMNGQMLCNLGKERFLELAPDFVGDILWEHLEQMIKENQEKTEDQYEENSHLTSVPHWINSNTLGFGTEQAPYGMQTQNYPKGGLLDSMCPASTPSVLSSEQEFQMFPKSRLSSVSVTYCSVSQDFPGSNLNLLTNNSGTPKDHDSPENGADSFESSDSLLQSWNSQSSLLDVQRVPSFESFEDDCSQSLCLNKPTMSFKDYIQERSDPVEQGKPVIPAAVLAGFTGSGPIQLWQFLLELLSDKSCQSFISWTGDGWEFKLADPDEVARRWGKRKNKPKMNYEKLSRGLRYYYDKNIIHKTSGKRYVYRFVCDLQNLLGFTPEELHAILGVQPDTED
The following applies: protein: recombinant; tags: N-terminal GST; dsDNA, one strand shown. In outline:
as §1

Test [14] deals with T9, SPDEF (Homo sapiens, UniProt O95238 1-335).
T9 sequence: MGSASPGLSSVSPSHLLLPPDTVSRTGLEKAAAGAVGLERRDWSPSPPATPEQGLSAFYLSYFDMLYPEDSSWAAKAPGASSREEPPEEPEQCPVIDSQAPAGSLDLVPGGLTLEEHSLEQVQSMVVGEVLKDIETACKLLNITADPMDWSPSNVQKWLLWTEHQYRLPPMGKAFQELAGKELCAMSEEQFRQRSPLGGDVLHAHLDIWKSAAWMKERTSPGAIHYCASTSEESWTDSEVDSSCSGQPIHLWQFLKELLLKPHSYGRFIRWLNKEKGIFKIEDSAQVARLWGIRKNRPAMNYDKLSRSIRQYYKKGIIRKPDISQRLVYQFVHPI
The following applies: protein: recombinant; tags: N-terminal GST; dsDNA, one strand shown. Summed up: as §1

For test [15], the target named is T10, ETV7 (Homo sapiens, UniProt Q9Y603 1-341).
T10 sequence: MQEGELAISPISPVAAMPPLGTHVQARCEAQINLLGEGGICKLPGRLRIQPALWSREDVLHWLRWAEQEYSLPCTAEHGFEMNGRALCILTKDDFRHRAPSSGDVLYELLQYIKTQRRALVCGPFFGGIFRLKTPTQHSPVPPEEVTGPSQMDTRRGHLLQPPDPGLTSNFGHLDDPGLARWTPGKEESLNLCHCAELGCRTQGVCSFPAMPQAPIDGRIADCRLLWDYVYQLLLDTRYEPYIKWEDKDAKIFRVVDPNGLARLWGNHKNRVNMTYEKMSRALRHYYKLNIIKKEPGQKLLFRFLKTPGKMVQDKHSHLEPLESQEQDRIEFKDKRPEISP
The conditions noted are these: protein: recombinant; tags: N-terminal GST; dsDNA, one strand shown. Summed up:
as §1

For test [16], the target named is T11, ELF5 (Homo sapiens, UniProt Q9UKW6-2 1-255).
T11 sequence: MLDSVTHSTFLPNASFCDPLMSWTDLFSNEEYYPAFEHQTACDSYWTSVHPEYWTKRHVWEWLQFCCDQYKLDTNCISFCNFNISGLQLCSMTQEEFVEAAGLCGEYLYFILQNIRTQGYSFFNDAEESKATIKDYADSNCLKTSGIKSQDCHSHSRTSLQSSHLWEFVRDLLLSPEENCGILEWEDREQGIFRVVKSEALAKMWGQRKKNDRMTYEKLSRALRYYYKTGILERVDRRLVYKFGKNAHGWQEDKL
The following applies: protein: recombinant; tags: N-terminal GST; dsDNA, one strand shown. Summed up:
as §1

In test [17] the target is T12, ETV3 (Homo sapiens, UniProt P41162-2 1-143).
T12 sequence: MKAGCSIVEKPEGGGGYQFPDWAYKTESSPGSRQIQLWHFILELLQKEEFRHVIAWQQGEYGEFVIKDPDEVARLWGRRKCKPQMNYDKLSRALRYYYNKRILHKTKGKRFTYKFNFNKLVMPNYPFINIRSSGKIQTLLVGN
The conditions noted are these: protein: recombinant; tags: N-terminal GST; dsDNA, one strand shown. Summed up:
as §1

In test [18] the target is ETV6 (Homo sapiens, UniProt P41212 1-452). The following applies: protein: recombinant; tags: N-terminal GST; dsDNA, one strand shown. In outline: as §1
ETV6, sequence (P41212 whole entry): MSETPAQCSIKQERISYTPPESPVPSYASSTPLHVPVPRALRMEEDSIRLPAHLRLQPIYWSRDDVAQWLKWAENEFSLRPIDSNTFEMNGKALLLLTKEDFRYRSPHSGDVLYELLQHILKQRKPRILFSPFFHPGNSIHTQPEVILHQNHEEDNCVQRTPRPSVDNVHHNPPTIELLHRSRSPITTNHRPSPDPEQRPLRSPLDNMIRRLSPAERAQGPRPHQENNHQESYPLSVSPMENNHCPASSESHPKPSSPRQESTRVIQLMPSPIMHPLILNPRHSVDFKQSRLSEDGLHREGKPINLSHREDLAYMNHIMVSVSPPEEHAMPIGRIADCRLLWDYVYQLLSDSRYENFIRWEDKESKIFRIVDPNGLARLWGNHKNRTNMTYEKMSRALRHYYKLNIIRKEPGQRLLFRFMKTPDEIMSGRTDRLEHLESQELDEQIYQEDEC

ETV1, sequence (P50549 whole entry): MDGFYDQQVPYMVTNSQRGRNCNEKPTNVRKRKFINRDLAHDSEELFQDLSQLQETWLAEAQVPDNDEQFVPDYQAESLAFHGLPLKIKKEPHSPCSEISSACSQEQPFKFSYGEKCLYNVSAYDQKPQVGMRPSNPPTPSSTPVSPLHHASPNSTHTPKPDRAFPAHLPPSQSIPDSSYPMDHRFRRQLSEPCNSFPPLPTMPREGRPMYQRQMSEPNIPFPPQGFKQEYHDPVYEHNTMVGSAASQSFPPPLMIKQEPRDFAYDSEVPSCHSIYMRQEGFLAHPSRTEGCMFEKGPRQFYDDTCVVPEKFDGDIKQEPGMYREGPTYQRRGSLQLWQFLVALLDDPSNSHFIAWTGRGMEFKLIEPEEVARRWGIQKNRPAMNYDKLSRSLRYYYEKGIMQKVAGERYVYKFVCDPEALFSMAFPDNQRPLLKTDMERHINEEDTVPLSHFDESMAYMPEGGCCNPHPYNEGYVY
ELF4, sequence (Q99607 whole entry): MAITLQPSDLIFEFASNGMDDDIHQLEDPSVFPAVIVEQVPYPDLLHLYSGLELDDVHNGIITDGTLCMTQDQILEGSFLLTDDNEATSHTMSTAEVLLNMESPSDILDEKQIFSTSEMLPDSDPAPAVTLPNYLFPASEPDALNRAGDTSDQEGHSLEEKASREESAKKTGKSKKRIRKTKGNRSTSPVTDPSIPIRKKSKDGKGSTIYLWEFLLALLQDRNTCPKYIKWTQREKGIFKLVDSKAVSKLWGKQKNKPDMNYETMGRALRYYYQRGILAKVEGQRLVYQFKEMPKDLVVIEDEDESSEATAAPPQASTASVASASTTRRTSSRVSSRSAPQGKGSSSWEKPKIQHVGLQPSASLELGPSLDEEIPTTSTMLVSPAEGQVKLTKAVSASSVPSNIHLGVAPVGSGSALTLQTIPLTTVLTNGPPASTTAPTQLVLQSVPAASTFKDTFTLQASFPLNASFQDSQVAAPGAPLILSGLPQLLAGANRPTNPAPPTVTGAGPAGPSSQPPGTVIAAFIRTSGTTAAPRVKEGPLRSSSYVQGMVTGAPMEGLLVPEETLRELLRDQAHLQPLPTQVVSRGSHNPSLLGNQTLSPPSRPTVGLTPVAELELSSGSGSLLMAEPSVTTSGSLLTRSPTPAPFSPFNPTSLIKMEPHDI
CRX, sequence (O43186 whole entry): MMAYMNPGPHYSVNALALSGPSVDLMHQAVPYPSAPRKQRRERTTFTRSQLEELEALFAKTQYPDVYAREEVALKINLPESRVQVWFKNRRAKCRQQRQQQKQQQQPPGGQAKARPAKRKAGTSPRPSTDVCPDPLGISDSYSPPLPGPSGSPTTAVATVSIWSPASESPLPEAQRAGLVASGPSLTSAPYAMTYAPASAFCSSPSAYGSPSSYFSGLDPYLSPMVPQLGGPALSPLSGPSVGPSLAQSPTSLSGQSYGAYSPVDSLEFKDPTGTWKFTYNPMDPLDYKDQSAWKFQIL
HSF1, sequence (Q00613 whole entry): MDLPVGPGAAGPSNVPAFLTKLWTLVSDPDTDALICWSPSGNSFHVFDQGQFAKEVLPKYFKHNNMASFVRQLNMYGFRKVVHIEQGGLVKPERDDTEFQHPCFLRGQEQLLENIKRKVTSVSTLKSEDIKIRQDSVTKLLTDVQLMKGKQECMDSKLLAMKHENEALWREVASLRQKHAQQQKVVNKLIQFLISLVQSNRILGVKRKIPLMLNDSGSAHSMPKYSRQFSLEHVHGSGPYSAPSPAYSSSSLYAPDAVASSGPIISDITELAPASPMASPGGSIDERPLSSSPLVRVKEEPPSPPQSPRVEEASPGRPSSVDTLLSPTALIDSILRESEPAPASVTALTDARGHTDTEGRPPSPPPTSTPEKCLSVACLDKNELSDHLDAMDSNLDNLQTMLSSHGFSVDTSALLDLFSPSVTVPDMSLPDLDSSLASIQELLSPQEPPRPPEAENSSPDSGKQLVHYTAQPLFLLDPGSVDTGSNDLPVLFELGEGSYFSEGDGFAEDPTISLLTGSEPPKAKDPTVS
ETV5, sequence (P41161 whole entry): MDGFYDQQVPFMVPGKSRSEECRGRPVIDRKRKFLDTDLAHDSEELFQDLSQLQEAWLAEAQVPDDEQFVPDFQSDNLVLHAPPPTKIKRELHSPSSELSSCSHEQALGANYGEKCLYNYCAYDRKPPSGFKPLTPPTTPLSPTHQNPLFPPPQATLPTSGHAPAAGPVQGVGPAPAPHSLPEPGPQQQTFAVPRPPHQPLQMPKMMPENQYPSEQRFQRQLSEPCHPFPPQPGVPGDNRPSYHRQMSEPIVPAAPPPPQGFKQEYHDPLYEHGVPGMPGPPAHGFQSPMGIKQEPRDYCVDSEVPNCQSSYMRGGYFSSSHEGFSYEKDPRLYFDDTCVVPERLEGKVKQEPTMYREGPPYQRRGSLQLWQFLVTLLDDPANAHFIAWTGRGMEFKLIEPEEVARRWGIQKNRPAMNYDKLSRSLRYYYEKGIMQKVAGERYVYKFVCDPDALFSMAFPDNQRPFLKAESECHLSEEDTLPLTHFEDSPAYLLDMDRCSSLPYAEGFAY

Regarding CGATTT, the binding signal in test [1] was 1.22 fold enrichment (6-mer frequency, TF over GST control); in [2], 1.23 fold enrichment (6-mer frequency, TF over GST control); in test [3] it was 1.38 fold enrichment (6-mer frequency, TF over GST control); in test [4] it was 1.22 fold enrichment (6-mer frequency, TF over GST control); in test [5] it was 1.19 fold enrichment (6-mer frequency, TF over GST control); in test [6], 1.14 fold enrichment (6-mer frequency, TF over GST control). Besides, the binding signal in test [7] was 1.13 fold enrichment (6-mer frequency, TF over GST control); in test [8] it was 1.23 fold enrichment (6-mer frequency, TF over GST control); in test [9], 1.58 fold enrichment (6-mer frequency, TF over GST control); in [10], 1.17 fold enrichment (6-mer frequency, TF over GST control); in [11], 1.09 fold enrichment (6-mer frequency, TF over GST control); in test [12] it was 1.17 fold enrichment (6-mer frequency, TF over GST control). Besides, the binding signal in test [13] was 1.26 fold enrichment (6-mer frequency, TF over GST control); in test [14], 1.07 fold enrichment (6-mer frequency, TF over GST control); in test [15], 1.13 fold enrichment (6-mer frequency, TF over GST control); in [16] it was 1.13 fold enrichment (6-mer frequency, TF over GST control); in test [17], 1.18 fold enrichment (6-mer frequency, TF over GST control); in [18], 1.22 fold enrichment (6-mer frequency, TF over GST control).
